Here are results for 51 molecules from PubChem BioAssay AID2071 (Sanford-Burnham Center for Chemical Genomics, 2009).

A short description of the test: NALP1 inflammasome inhibitors in reconstituted yeast, colorimetric, S. cerevisiae, triplicate retest (AID 2071). As to conditions: S. cerevisiae NALP1/ASC/caspase-1 growth, X-gal OD620, 72 h, stronger effect = higher value.

Structures are written as SMILES. In all, about 280,000 compounds went through this assay and about 1,700 (0.61%) were called active. This is one part of a sample in which actives are shown more often than they occur. No stated cut-off is given here; in the data, active means inhibition mostly above about 24% (no sharp cut-off); inactive means mostly below about 32%.

For orientation: inhibition means the drop in the measured response relative to a control, in per cent. `O=C(Nc1cccc2cccnc12)c1cccc(Cl)c1`: the inhibition (at 10 µM unless noted) was 0.8% (inactive).

In the case of `O=C(Nc1cccc2cccnc12)c1cccc(N2C(=O)CCC2=O)c1`, the inhibition (at 10 µM unless noted) is 15.2% (inactive).

As for `O=Cc1c(Nc2ccccc2Cl)nc2ccccn2c1=O`, under “at 10 µM unless noted”, the inhibition was 13.8% (inactive).

On to `Cc1ccc(CCn2c3c(c4ccccc42)CN(C)CC3)cn1`, for which the inhibition (at 10 µM unless noted) is 39.6% (active).

For the molecule `COc1cc(Br)c(-c2sc(Nc3ccccc3)n[n+]2-c2ccccc2)cc1OC`, the inhibition (at 10 µM unless noted) is -1.9% (inactive).

Consider `Cc1ccccc1Nc1nc(-c2cccnc2)cs1`, for which the inhibition (at 10 µM unless noted) is 16.4% (inactive).

For the molecule `COc1nnc(-c2ccc(C)c(S(=O)(=O)N(C)C)c2)c2ccccc12`, the inhibition (at 10 µM unless noted) is 17.5% (inactive).

With `Cc1ccc(Nc2nnc(SCC(=O)c3cc4ccccc4o3)s2)cc1C`, the inhibition (at 10 µM unless noted) was 5% (inactive).

On to `CCCc1nc2ccccc2c(C(=O)OCC(=O)c2ccc3c(c2)NC(=O)CO3)c1CC`, for which the inhibition (at 10 µM unless noted) is -1.4% (inactive).

Turning to `CCc1ccc(Nc2nnc(SCC(=O)c3ccc4c(c3)NC(=O)CO4)s2)cc1`, the inhibition (at 10 µM unless noted) was 39.5% (active).

`COc1ccc(C(=O)/C=C/c2cccnc2)c(OC)c1`: the inhibition (at 10 µM unless noted) is -90.5% (inactive).

Regarding `COc1ccc(O)c(/C=N/N=C/c2cccc([N+](=O)[O-])c2)c1`, where the note is “at 10 µM unless noted”, the inhibition is 14.9% (inactive).

For `Cc1ccc(O)c(CNc2nc3ccccc3[nH]2)c1`, the inhibition (at 10 µM unless noted) is 10.8% (inactive).

As for `COCC1CCN(C(=O)C2CCC(=O)N(Cc3cccc(C(F)(F)F)c3)C2)CC1` (centres undefined), under “at 10 µM unless noted”, the inhibition is 2.8% (inactive).

For the molecule `COc1ccc(Cl)cc1NC(=O)CN1CCN(C(=O)N2CCOCC2)CC1`, the inhibition (at 10 µM unless noted) was 5.1% (inactive).

Consider `Nc1c(C(=O)NCc2ccccc2)nnn1Cc1cccc(Cl)c1`, for which the inhibition (at 10 µM unless noted) was 7% (inactive).

As for `CC(C)CC(=O)N1CCN(Cc2cccc(Cl)c2)CC1`, under “at 10 µM unless noted”, the inhibition was 10.5% (inactive).

As to `Clc1cccc(CN2COc3c(cc(Cl)c4cccnc34)C2)c1`, under “at 10 µM unless noted”, the inhibition is 125% (active).

On to `CCC(NC(=O)c1cc(COc2ccc(F)c(F)c2)on1)c1ccncc1` (centres undefined), for which, where the note is “at 10 µM unless noted”, the inhibition was 0.6% (inactive).

Turning to `Cc1ccc(NS(=O)(=O)c2ccc(-c3coc(C)n3)cc2)c(C)c1`, for the setting “at 10 µM unless noted”, the inhibition was 3.2% (inactive).

For the molecule `COC(=O)/C=C\C(=O)Nc1cccc([N+](=O)[O-])c1`, the inhibition is, setting by setting: (at 10 µM) 108% (active); (triplicate retest, at 20 µM) 116%.

In the case of `COc1cccc(CNC(=O)CCCC(=O)Nc2cccc([N+](=O)[O-])c2)c1`, the inhibition (at 10 µM unless noted) was -4.2% (inactive).

With `O=C(CSCC(=O)Nc1cccc([N+](=O)[O-])c1)Nc1ccccc1`, the inhibition (at 10 µM unless noted) was 27.6% (inactive).

Consider `O=S1(=O)CCOC[C@H](CC2CCCCC2)N1Cc1ccc(F)cc1`, for which the inhibition (at 10 µM unless noted) is 22.6% (inactive).

With `C/C(=N\NC(=O)C1(C)CC1(Br)Br)c1ccc(C)cc1C` (centres undefined), the inhibition (at 10 µM unless noted) was -0.3% (inactive).

As for `CCC(=O)c1ccc(OCC(O)CN2CC(C)OC(C)C2)cc1` (centres undefined), where the note is “at 10 µM unless noted”, the inhibition was 0.7% (inactive).

On to `CCC(=O)c1ccc(OCC(O)CN2CCN(c3cccc(C(F)(F)F)c3)CC2)cc1` (centres undefined), for which the inhibition is 52.2% (active) (at 10 µM) and 65.2% (triplicate retest, at 20 µM).

Consider `O=C(COc1ccc(Cl)cc1)N1CCN(c2cccc(C(F)(F)F)c2)CC1`, for which the inhibition (at 10 µM unless noted) is -4.3% (inactive).

For `COc1ccc(S(=O)(=O)N2CCOC2CNC(=O)C(=O)NCc2ccncc2)cc1C` (centres undefined), the inhibition (at 10 µM unless noted) was 0.1% (inactive).

`CCC(=O)c1cn(CCOc2ccccc2OC)c2ccccc12`: the inhibition (at 10 µM unless noted) is 14.8% (inactive).

As for `OCCn1c(-c2ccccc2)csc1=Nc1ccccc1`, the inhibition (at 10 µM unless noted) was 50.3% (active).

In the case of `Cc1csc(=NC(=O)c2ccccc2)n1CCO`, where the note is “at 10 µM unless noted”, the inhibition was 2.4% (inactive).

For the molecule `Cc1csc(=Nc2ccccc2)n1CCO`, the inhibition (at 10 µM unless noted) was 26.1% (inactive).

`O=C(NCCCN1CCOCC1)c1cc(-c2ccccc2F)no1`: the inhibition (at 10 µM unless noted) was 20.9% (inactive).

Regarding `C[N+](C)(C)CCNC(=O)c1cc[n+](Cc2ccccc2)c(/C=N/O)c1`, the inhibition (at 10 µM unless noted) was 6.7% (inactive).

For `O=C(NC1CCCC1)c1cc(-c2ccccc2)on1`, where the note is “at 10 µM unless noted”, the inhibition is 15.4% (inactive).

As for `CC(=O)C(C)n1cnc2scc(-c3ccc(C)cc3)c2c1=O` (centres undefined), where the note is “at 10 µM unless noted”, the inhibition is -5% (inactive).

For the molecule `C/C(=N\NC(=O)COc1ccc(C)cc1[N+](=O)[O-])c1ccc2c(c1)OCCO2`, the inhibition (at 10 µM unless noted) was 12% (inactive).

On to `CCOc1ccc(NS(=O)(=O)c2ccc(OCC(=O)NCCCOC)cc2)cc1`, for which, under “at 10 µM unless noted”, the inhibition was -2.5% (inactive).

As for `COCCCNC(=O)COc1cc(C)c(Cl)c(C)c1`, where the note is “at 10 µM unless noted”, the inhibition was 33.8% (active).

`COCCNC(=O)COc1ccccc1C`: where the note is “at 10 µM unless noted”, the inhibition was 6.3% (inactive).

Turning to `CCSc1nsc(NC(=O)Nc2ccccc2OC)n1`, the inhibition (at 10 µM unless noted) was 18.6% (inactive).

For the molecule `COc1cccc(CNCCc2c[nH]c3ccccc23)c1OCc1ccccc1F`, the inhibition (at 10 µM unless noted) is -3.7% (inactive).

For the molecule `COc1ccc(C(CCNCc2ccccc2F)c2ccc(F)cc2)cc1` (centres undefined), the inhibition was 46.5% (active) (at 10 µM) and 74.4% (triplicate retest, at 20 µM).

Regarding `COc1ccc(CC(=O)NC(C)CCc2ccccc2)cc1` (centres undefined), where the note is “at 10 µM unless noted”, the inhibition was 7.9% (inactive).

As to `CCCCNC(=O)C1CCCNC1=O` (centres undefined), where the note is “at 10 µM unless noted”, the inhibition is 42.8% (active).

Take `CCCOc1ccc(NC(=O)C2CCCNC2=O)cc1` (centres undefined): the inhibition (at 10 µM unless noted) is 7.4% (inactive).

Regarding `CCCCNC(=O)C1CCC(=O)N1CCc1ccccc1` (centres undefined), the inhibition (at 10 µM unless noted) is -0.8% (inactive).

With `O=[N+]([O-])c1ccc(NC(=S)N2CCN(c3ccccn3)CC2)cc1`, the inhibition (at 10 µM unless noted) was 9.2% (inactive).

For `CC(=O)N1c2ccc(S(=O)(=O)N3CCCC(C(=O)NCc4ccc(Cl)cc4)C3)cc2CC1C` (centres undefined), the inhibition (at 10 µM unless noted) is -3.9% (inactive).

As for `COc1ccccc1NC(=O)C1CCN(C(=O)c2ccc(C(C)(C)C)cc2)CC1`, the inhibition (at 10 µM unless noted) was 3.2% (inactive).
